HGIII-sPLA2 inh: Blocks human group III sPLA2 activity; QFRET BODIPY PC-A2 liposome hydrolysis, fluorescence; inhibition, % at 12.2 µM; hit rate 0.56% among 370,000;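 active = inhibition above mean plus 3 SD of compounds lying within the high and low control bounds, cut at about 19% in these data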;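 also: 0% = median of test compound wells and 100% = no enzyme DMSO wells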
PLCb3 inh: PLC-beta3 (human) inhibition, primary screen; AID 720704; hit rate 0.18% among 370,000; Q01970; Purified PLC-beta3, fluorogenic substrate, fluorescence; inhibition, % at 12.2 µM; in the data active = inhibition above about 11%;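 also: 0% = median of compound wells on plate and 100% = full blocker control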
DAGLB inh: diacylglycerol lipase beta (human) inhibition; hit rate 0.059% among 340,000; Q8NCG7; HEK293T DAGLB membrane lysate, EnzChek fluorogenic substrate; AID 504411; inhibition, % at 5.17 µM; in the data active = inhibition above about 34%;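 also: 0% = enzyme with vehicle and 100% = wells lacking enzyme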
PLCg1 inh: blocks human PLC-gamma1 enzyme activity. inhibition, % at 12.2 µM. P19174. hit rate 0.84% among 370,000. purified PLC-gamma1, fluorogenic substrate, fluorescence. AID 720700; in the data active = inhibition above about 9.5%
Target sequence (P19174 whole entry, looked up): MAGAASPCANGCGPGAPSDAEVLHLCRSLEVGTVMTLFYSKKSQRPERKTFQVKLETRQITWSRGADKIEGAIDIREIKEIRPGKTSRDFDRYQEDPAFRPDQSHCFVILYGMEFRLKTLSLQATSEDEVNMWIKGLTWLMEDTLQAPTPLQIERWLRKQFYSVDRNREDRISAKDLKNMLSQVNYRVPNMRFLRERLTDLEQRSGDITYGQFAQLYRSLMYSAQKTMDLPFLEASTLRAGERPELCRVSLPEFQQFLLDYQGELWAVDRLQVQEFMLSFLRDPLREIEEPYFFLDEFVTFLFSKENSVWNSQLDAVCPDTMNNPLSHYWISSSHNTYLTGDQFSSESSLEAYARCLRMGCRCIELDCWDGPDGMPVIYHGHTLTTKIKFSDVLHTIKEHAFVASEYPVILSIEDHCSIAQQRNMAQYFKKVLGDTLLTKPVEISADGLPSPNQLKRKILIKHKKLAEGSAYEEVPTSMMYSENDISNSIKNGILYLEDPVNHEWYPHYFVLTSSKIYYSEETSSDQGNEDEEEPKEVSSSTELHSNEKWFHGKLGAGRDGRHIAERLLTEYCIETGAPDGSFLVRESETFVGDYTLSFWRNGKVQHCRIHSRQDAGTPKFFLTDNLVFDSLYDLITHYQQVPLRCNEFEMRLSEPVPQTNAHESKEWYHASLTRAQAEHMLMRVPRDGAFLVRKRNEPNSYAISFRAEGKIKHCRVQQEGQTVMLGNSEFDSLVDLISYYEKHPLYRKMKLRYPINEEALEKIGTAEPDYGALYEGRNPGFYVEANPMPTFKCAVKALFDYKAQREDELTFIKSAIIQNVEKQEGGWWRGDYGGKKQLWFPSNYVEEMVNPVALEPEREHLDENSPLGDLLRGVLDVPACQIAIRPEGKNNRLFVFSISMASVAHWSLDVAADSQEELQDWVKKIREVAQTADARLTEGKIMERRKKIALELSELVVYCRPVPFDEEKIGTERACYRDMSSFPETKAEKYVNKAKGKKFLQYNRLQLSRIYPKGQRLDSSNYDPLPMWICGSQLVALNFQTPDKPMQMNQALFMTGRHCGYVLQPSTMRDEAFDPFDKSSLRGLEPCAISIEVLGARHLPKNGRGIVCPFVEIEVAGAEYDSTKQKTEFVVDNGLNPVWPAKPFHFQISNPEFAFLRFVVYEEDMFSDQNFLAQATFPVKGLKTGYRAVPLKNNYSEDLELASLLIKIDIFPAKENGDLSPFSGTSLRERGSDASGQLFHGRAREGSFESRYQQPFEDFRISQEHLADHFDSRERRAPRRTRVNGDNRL
DAGLB confirm: DAGLB (human) inhibition, confirmation screen | inhibition, % at 5.17 µM | shares compounds with DAGLB inh | AID 504445 | HEK293T DAGLB membrane lysate, EnzChek fluorogenic substrate | hit rate 73% among 190;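 active = mean inhibition over triplicate wells above a set limit taken from the primary lipase screen, cut at about 34% in these data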;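 also: 0% = DAGLB with DMSO and 100% = wells lacking DAGLB enzyme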
Active calls of the source: *; / = not tested or not shown. Hits are enriched below; roughly 1.5% of the tested compounds scored in any of these assays.

SMILES	HGIII-sPLA2 inh	PLCb3 inh	DAGLB inh	PLCg1 inh	DAGLB confirm
Cc1ccc(Nc2nnc(SCc3nc4ccccc4c(=O)[nH]3)s2)cc1	-9.2	-10.0	59.7*	-0.9	50.4*
Nc1ccc2ccccc2c1N=Nc1ccccc1	4.3	1.1	36.2*	0.6	43.3*
Cc1ccc(Cn2cc(CN3CC=CS3(=O)=O)nn2)cc1	3.0	2.5	/	-0.8	/
C=CCN1[C@H](Cc2ccccc2)COc2cc(F)ccc2S1(=O)=O	-7.3	1.0	/	1.9	/
O=[N+]([O-])c1ccc(/C=N/Nc2ccc3ccccc3c2)o1	14.6	-21.4	47.7*	-13.8	63.4*
O=C(NC(C(=O)N/N=C/c1c2ccccc2cc2ccccc12)c1n[nH]c(=O)c2ccccc12)c1ccccc1 (stereo not drawn)	18.5	-139.3	39.9*	-117.4	37.5*
COc1ccc(N(CC(=O)NCc2ccco2)S(C)(=O)=O)cc1	0.4	2.1	64.9*	-0.3	-8.9
COc1cccc(C(=O)Nc2cccc(C(=O)NC3=NN(c4c(Cl)cc(Cl)cc4Cl)C(=O)C3)c2)c1	-14.7	-3.0	35.6*	-1.8	17.4
O=C1CC(c2ccccc2)=C(c2ccccc2)C1	0.1	-8.2	70.6*	-1.4	-5.2
S=C(NCC1CCCO1)Nc1ccc(Cl)cc1 (stereo not drawn)	-0.4	1.2	0.8	2.0	/
CCn1nc([N+](=O)[O-])c(C(C#N)c2nc3cc(C(F)(F)F)ccc3s2)c(Cl)c1=O (stereo not drawn)	-34.0	4.3	60.1*	1.6	106.1*
O=C(CNC(=O)c1ccc(Cl)cc1)OCN1C(=O)c2ccccc2C1=O	0.2	9.1	-1.3	5.7	/
CC(=O)C1=C(O)C(=O)N(c2cc(C(C)(C)C)on2)C1c1ccc(Br)cc1 (stereo not drawn)	-17.0	-39.2	46.3*	-55.9	41.5*
CN(C)c1ccc(N=Nc2ccccc2C(=O)OCC(=O)Nc2ccccc2C(F)(F)F)cc1	8.2	1.2	35.2*	0.7	59.5*
COc1ccc(OCC(=O)Nc2ccccc2C(=O)NC(C)C)cc1	-3.3	-0.1	-5.7	-1.2	/
COc1cc(OC)cc(C(=O)Nc2cccc3ccccc23)c1	-4.1	-6.9	-1.7	1.9	/
O=C1NC(=Nc2ccccc2Cl)S/C1=C\c1cccc([N+](=O)[O-])c1O	-38.1	-28.0	36.2*	-15.7	32.3
CCOC(=O)N1CCN(C(=O)C[C@H]2C[C@@]3(C(=O)OC)C(=C[C@H](C4CCCC4)O[C@@H]3C)N(CCc3ccc(OC)c(OC)c3)C2=O)CC1	-7.5	-1.1	/	-2.3	/
CC1(C)CC(=O)C2=C(C1)c1c(ccc3ccccc13)NC2c1cc([N+](=O)[O-])cc([N+](=O)[O-])c1O (stereo not drawn)	-10.0	1.4	42.2*	6.2	38.7*
COc1ccc2cc(C3CC(c4ccco4)=NN3S(C)(=O)=O)c(Cl)nc2c1 (stereo not drawn)	5.9	-32.9	-1.1	-13.0	/
CC(=O)c1c(C)oc2ccc(NS(=O)(=O)c3ccc(O)c(C(=O)O)c3)cc12	-33.6	3.6	57.0*	10.9*	53.5*
Cc1ccc(S(=O)(=O)CCc2nc3ccccc3[nH]2)cc1	10.5	-5.6	0.4	5.8	/
COc1cc([N+](=O)[O-])cc(/C=C2/SC(=S)N(Cc3ccccc3)C2=O)c1O	-10.5	-66.1	40.3*	-47.6	47.9*
N#C/C(N=Nc1ccccc1O)=N\Nc1ccccc1O	18.1	-5.1	41.2*	-3.6	82.7*
Cc1ccccc1CC(=O)N1CCC(n2nnc3ncccc32)CC1	0.0	1.8	/	0.9	/
SMILES	HGIII-sPLA2 inh	PLCb3 inh	DAGLB inh	PLCg1 inh	DAGLB confirm
CC(C)(C)c1ccc(C(=O)Nc2ccc([N+](=O)[O-])cn2)cc1	1.0	2.4	-2.3	1.8	/
Nc1ccc(N=Nc2ccccc2)c2cccnc12	13.4	-3.0	37.1*	2.5	42.2*
COC(=O)[C@]12C[C@H](CC(=O)NCCc3ccccc3OC)C(=O)N(Cc3ccc(Cl)cc3Cl)C1=C[C@H](C1CCCC1)O[C@@H]2C	-9.5	4.4	/	1.3	/
O=S(=O)(/N=C(/Nc1cc(N2CCOCC2)ncn1)c1ccccc1)c1ccccc1	5.7	2.0	-3.8	-1.4	/
CC(C)(N[C@@H](Cc1ccccc1)C(=O)NCCCc1ccccc1)C(=O)NCc1ccccc1	-15.1	-2.7	/	-2.8	/
O=C1c2ccccc2C(=O)c2c1cccc2N1CCCC1	-10.3	-2.6	36.4*	8.9	39.4*
Nc1cc2c(cc1[N+](=O)[O-])-c1ccccc1C2=NO	-31.0	-17.5	34.8*	-8.6	32.2
